ERK EGF inh: inhibitors of EGF-stimulated ERK signaling pathway; 130,000 tested, 0.41% active; Potency, µM (series often up to 11.5 µM), hits mostly inhibitors; HEK293-V1b, EGF-stimulated phospho-ERK AlphaScreen; further: nearly all actives have a fitted effect of over 55% in size
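Concentration-response of compounds against EGF-driven ERK phosphorylation in V1b-expressing HEK293 cells; 30 min preincubation, 5 min EGF, AlphaScreen detection; Normalized to DMSO basal and 25 nM EGF.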
IMPase Li cell: IMPase inhibition in cells with lithium potentiation | CHO-M1 cells, IP1 TR-FRET (IP-One), carbachol + lithium | Potency, µM (top dose mostly 59.4 µM), most hits filed as inhibitors | 210,000 tested, 0.35% active | AID 1457;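 further: IP1 builds up when IMPase is blocked and the TR-FRET signal falls; nearly all actives have a fitted effect of over 50% in size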
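Readout is a homogeneous TR-FRET IP1 immunoassay (Ex 320, Em 665 and 620), where raised cytosolic IP1 lowers signal. Cells were CHO-M1 treated 30 min at 37C with test compounds plus a little lithium; AC50 values came from Hill-equation fitting.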
NPSR antagonist: blocks cAMP signaling of the human neuropeptide S receptor; Q6W5P4; CHO-NPSR cells, cAMP TR-FRET, antagonist mode; Potency, µM (doses to about 38.3 µM), usual class: inhibitors; 220,000 tested, 1% active; AID 1461; further: nearly all actives have a fitted effect of over 50% in size
Target sequence (Q6W5P4 whole entry, looked up): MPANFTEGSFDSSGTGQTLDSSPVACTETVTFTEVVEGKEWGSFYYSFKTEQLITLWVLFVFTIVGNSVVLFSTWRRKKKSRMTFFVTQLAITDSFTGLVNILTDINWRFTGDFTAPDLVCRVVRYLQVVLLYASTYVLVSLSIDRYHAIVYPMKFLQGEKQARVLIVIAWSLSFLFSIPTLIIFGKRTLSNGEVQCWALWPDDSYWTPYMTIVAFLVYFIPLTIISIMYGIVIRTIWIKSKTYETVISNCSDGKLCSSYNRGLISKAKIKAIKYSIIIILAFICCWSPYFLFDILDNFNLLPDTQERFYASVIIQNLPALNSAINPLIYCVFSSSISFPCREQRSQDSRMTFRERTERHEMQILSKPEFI
A number is an active result; . = inactive; ? = inconclusive; / = not tested or not shown; ! = not confirmed by another sample; [ ] = another dose, or the depositor's remark. Only a selection was taken, and hits are over-represented in it overall. The call rests on the fitted dose curve; in most records, active means well fitted curve in the direction sought with a large enough effect; inconclusive means small, poorly fitted or top-dose-only effect, or another doubt; inactive means no such curve, though single readings can be large; an effect the other way counts as inactive or inconclusive.

SMILES	ERK EGF inh	IMPase Li cell	NPSR antagonist
O=C(O)CCc1ccc(-c2ccc(Br)cc2)o1	/	8.91µM	?
Cc1ccc(C2=C(Cl)C(=O)C(c3ccc(C)cc3)=C(Cl)C2=O)cc1	/	.	/
O=C(C1=C(O)C(=O)N(CCCN2CCOCC2)C1c1ccncc1)c1cc2ccccc2o1 (stereo not drawn)	.	.	.
CN(C)c1nc2c(Br)c(Br)c(Br)c(Br)c2[nH]1	.	.	.
O=c1[nH]c(=O)n([C@@H]2C[C@H](O)[C@H](CO)O2)cc1C(F)(F)F	.	.	/
CCCCC1=CC2=C(c3ccco3)C(=O)C(C)(OC(=O)c3ccc(OC)cc3)C(=O)C2=CN1CC(C)C (stereo not drawn)	.	?	10µM
CCOC(=O)c1ccccc1-n1c(C)cc(C2N=C(N)Nc3nc4ccccc4n32)c1C (stereo not drawn)	/	.	12.6µM
CCCCc1cc(=O)oc2c(CN3CCCC3)c(O)c(Cl)cc12	/	10µM	.
CCOC(=O)Cc1csc(SCn2nnc3ccccc3c2=O)n1	/	.	.
S=C1N(c2ccccc2)C(c2ccc(Br)cc2)N2CCCN12 (stereo not drawn)	.	/	?
CCC(CC)Nc1ccc(C(CC(N)=O)NC(=O)Cc2ccc(Br)cc2)cc1[N+](=O)[O-] (stereo not drawn)	.	/	.
CC(=O)OC1CC[C@]2(C)C(CC(OC(C)=O)[C@@]3(C)C4=CC(=O)OC(c5ccoc5)[C@]4(C)CCC23)C1(C)C (stereo partly drawn)	.	.	/
COc1cccc(/C=N/NC(=O)CNC(=O)c2ccc(S(=O)(=O)N3CCCC3)cc2)c1OC	.	.	.
COc1ccc(N=C2NC(=O)S/C2=C\c2ccc(N(C)C)cc2)cc1	/	.	.
CC1(C)C2CC=C(/C=N/NC(=S)Nc3cccnc3)C1C2 (stereo not drawn)	.	.	.
CC1(C)CC(=O)C(=Cc2cn(-c3ccccc3)nc2-c2ccc(Cl)cc2)C(=O)C1	/	.	?
COc1ccc(CNc2ccnc(-c3ccccc3CN(C)C)n2)c(OC)c1	/	.	/
O=c1c(O)cc(C2Oc3cc(O)cc(O)c3CC2O)cc2c(C3Oc4cc(O)cc(O)c4CC3O)cc(O)c(O)c12 (stereo not drawn)	.	.	/
CN(C)CCN(c1ccccn1)c1ccccn1	/	.	/
CCCCc1ccc(N/C(N)=N/c2nc(C)cc(C)n2)cc1	17.8µM	/	.[7.67 µM]
Cc1ccc(O)c(N=CC2=C(O)c3ccccc3C2=O)c1	/	10µM	?
CN(Cc1ccccc1)c1ccc(C(CC(N)=O)NC(=O)Cc2ccc(Br)cc2)cc1[N+](=O)[O-] (stereo not drawn)	31.6µM	/	.
COc1cccc(Cn2c(=O)c(CCc3ccccc3)nc3cnc(OC)nc32)c1	.	.	/
CCCCCCCCC/C=C/CC1CC(=O)OC1=O (stereo not drawn)	/	.	/
Cc1c(Cl)c(C(=O)Nc2nc3ccccc3n2CCN2CCCCC2)nn1C	/	.	.
SMILES	ERK EGF inh	IMPase Li cell	NPSR antagonist
CCOC(=O)c1cnc2c(-c3ccc(Cl)cc3)cnn2c1C	.	.	.
C[C@@H](C(=O)N[C@@H](CO)Cc1ccccc1)[C@H]1C[C@]1(C)[C@H](NC(=O)OCc1ccccc1)c1ccccc1	.	.	/
CS(=O)(=O)N1CCN(c2nc3ccccc3s2)CC1	/	.	?
c1ccc(CNc2cc(-c3cccnc3)ncn2)cc1	/	.	/
Cc1nc2cc(C)c(C)cc2s1	.	.	.
O=C(C1=C(O)C(=O)N(Cc2ccccc2)C1c1ccncc1)c1ccco1 (stereo not drawn)	/	.	.
O=C(c1cnccn1)N1CCC2(CC1)CN(Cc1cc(C(F)(F)F)cc(C(F)(F)F)c1)C2	.	.	/
CC(C)(C)CC(=O)Nc1nnc(C(F)(F)F)s1	.	.	.
Oc1ccc2ccccc2c1/C=C\c1ccc2c(Br)cc(Br)c(O)c2n1	/	.	/
O=S(=O)(c1ccccc1)N1CCN(c2nc3ccccc3s2)CC1	/	11µM	.
CCOC(=O)c1cnc(-n2nc(C)cc2C)nc1NCCc1ccccc1	/	.	12.6µM
CC1CCN(S(=O)(=O)c2ccc3c(c2)C(=NO)c2cc(S(=O)(=O)N4CCC(C)CC4)ccc2-3)CC1	/	.	0.501µM
CC1CCN(S(=O)(=O)c2cccc(C(=O)O)c2)CC1	/	.	.
NCCNC(=S)S	/	.	/
CC(C)=CCC/C(C)=C\COc1c2ccoc2cc2oc(=O)ccc12	.	.	/
CCN(CC)C(=O)c1cc(Cl)ccc1NC(=O)c1ccco1	.	/	.
N#C/C(=C/c1ccco1)C(N)=S	.	/	.
COC(=O)N[C@H](c1ccccc1)C(C(C)=O)C(=O)OC (stereo partly drawn)	.	.	/
Cc1ccc(N/C(N)=N/c2nc(C)cc(C)n2)cc1	.	.	.
CC(C)C[C@@H](/C=C/S(C)(=O)=O)NC(=O)[C@H](CC(C)C)NC(=O)[C@H](CC(C)C)NC(=O)OCc1ccccc1	/	.	/
CCOC(=O)N/N=C/c1ccccc1-c1cc(OC)ccc1OC	.	.	/
CCCCCS(=O)(=O)CCCCCCCCCCn1c(-c2ccc(O)cc2)c(C)c2cc(O)ccc21	14.1µM	.	/
COc1cc2nc(N3CCN(C(=O)OCc4ccccc4)C(C(=O)NC(C)(C)C)C3)nc(N)c2cc1OC (stereo not drawn)	.	.	13µM
N[C@@H](CCS(=O)O)C(=O)O	/	.	/
CCOC(=O)Cc1csc(-n2sc3ccccc3c2=O)n1	/	7.94µM	.
SMILES	ERK EGF inh	IMPase Li cell	NPSR antagonist
COC(=O)C1(c2ccccc2)NC(c2ccc(O)cc2)C2C(=O)N(c3ccc4c(c3)OCO4)C(=O)C21 (stereo not drawn)	.	/	.
CCC(=O)N1CCN(c2ccc(NC(=O)c3ccc([N+](=O)[O-])o3)cc2)CC1	.	.	.
COc1ccccc1-c1cc(=O)c2cccc(OC)c2o1	.	.	/
COc1cccc2cc(C(=O)C3=C(O)C(=O)N(Cc4ccco4)C3c3cccnc3)oc12 (stereo not drawn)	/	10µM	7.94µM
CC(C)C(=O)NC(=S)/C=C1/N(C)c2ccccc2C1(C)C	?	.	.
CCN(CC)P(=O)(Nc1ccccc1Br)c1ccc(N(C)C)cc1NC(=O)c1ccco1 (stereo not drawn)	.	.	7.94µM
O=C(C1=C(O)C(=O)N(CC2CCCO2)C1c1cccnc1)c1ccco1 (stereo not drawn)	/	12.6µM	?
CC(NC(=O)Nc1nnc(C(F)(F)F)s1)(C(F)(F)F)C(F)(F)F	/	.	10µM
COC(=O)c1sc(N2C(=O)c3oc4ccccc4c(=O)c3C2c2cccc(O)c2)nc1C (stereo not drawn)	.	/	.
CC1=NNC(=O)/C1=C\c1cn(-c2ccccc2)nc1-c1ccccc1	.	.	12.6µM
CS(=O)(=O)N1CCC2(CCCN(Cc3cc(C(F)(F)F)cc(C(F)(F)F)c3)C2)CC1	.	.	/
COc1cccc(-c2nccc(NCCc3c[nH]c4ccc(OC)cc34)n2)c1	/	.	/
CC(=O)c1c(C)n(CCO)c2ccc(O)cc12	/	.	.
Cc1cc([N+](=O)[O-])cnc1Sc1nccn1C	.	.	.
O=c1c2ccccc2sc2nc(C3CCCCC3)n(Cc3ccco3)c(=O)c12	/	.	10µM
COc1cc(C(=O)Nc2nc(-c3ccc(Cl)cc3)c(C)s2)ccc1OCC(=O)Nc1ccc(F)cc1	/	/	3.98µM
Cc1ccccc1-c1cc(Nc2ccccc2)ncn1	/	.	/
CCOC(=O)c1cnc2cc3c(cn2c1=O)CCCC3	/	.	.
CN=c1scc(-c2ccc(OC)cc2)n1/N=C(\C)c1cccnc1	22.4µM	.	.
COc1ccc(N=Nc2nc(-c3ccccc3)c(-c3ccccc3)[nH]2)cc1	?	.	.
